The text below walks through data of PubChem BioAssay AID651551 (Sanford-Burnham Center for Chemical Genomics, 2012).

The experiment can be described thus: GAPDH versus PEG-3 reporter suppression – cell-based, luminescence, counter-screen for PEG-3 promoter inhibitor project, SAR follow-up (AID 651551). To be noted: HeLa PEG-Prom / GAPDH luciferase reporter, 6 or 24 h, run 1, 24 h; at 99 µM (top of the series). On the technique in general: The purpose of a counterscreen is to sort out artefacts and off-target activity.
Molecule `Cc1cc(NC(=O)c2ccccc2C)n(-c2nc3ccccc3[nH]2)n1` came in with an inhibition % (higher = more inhibition) of 57.6%.

`COc1ccc(-n2nc(C(=O)NCC(=O)Nc3cc(OC)c(OC)c(OC)c3)c3ccccc3c2=O)cc1OC` had an inhibition % (higher = more inhibition) of 69.6%.

Take `CCCn1nc(C(=O)Nc2nc(-c3ccccn3)cs2)c2ccccc2c1=O`: the inhibition % (higher = more inhibition) came out at 73.2%.

`Cc1nc(NC(=O)c2ccccc2)sc1-c1csc(Nc2cccc(Cl)c2C)n1`: the inhibition % (higher = more inhibition) is 43.1%.

Regarding `O=C(Nc1nc2ccccc2s1)c1nn(-c2ccccc2)c(=O)c2ccccc12`, the inhibition % (higher = more inhibition) turned out to be 40.7%.

For `COc1ccc(-n2nc(C(=O)NCC(=O)Nc3cccc(OC)c3)c3ccccc3c2=O)cc1`, the inhibition % (higher = more inhibition) was determined as 28.1%.

`CCn1cc(C(=O)NCc2ccco2)c(=O)c2cc(S(=O)(=O)N3CCCC3)ccc21` gave an inhibition % (higher = more inhibition) of 56.3%.

Turning to `Cc1cc(NC(=O)c2ccccc2)n(-c2nc3ccccc3[nH]2)n1`, the inhibition % (higher = more inhibition) amounted to 14.1%.

`COc1ccccc1Nc1nc(-c2sc(NC(=O)c3ccco3)nc2C)cs1` displayed an inhibition % (higher = more inhibition) of 68.4%.

Molecule `COc1ccc(Cl)cc1Nc1nc(-c2sc(NC(=O)c3ccccc3)nc2C)cs1` returned an inhibition % (higher = more inhibition) of 74.9%.

Molecule `CCCn1nc(C(=O)Nc2nc(-c3ccncc3)cs2)c2ccccc2c1=O` showed an inhibition % (higher = more inhibition) of 88.9%.

`Cc1nc(NC(=O)c2ccccc2)sc1-c1csc(Nc2ccccc2Cl)n1` gave an inhibition % (higher = more inhibition) of 22.6%.

For the molecule `CCn1nc(C(=O)Nc2nc(-c3ccccn3)cs2)c2ccccc2c1=O`, the inhibition % (higher = more inhibition) turned out to be 32.8%.

Take `CCCn1nc(C(=O)Nc2nc3ccccc3s2)c2ccccc2c1=O`: the inhibition % (higher = more inhibition) is 37.5%.

`O=C(Nc1nc(-c2ccccc2)cs1)c1nn(-c2ccccc2)c(=O)c2ccccc12` showed an inhibition % (higher = more inhibition) of 23.5%.

As to `COCCCNC(=O)c1ccc(Cn2c(=O)c3ccccc3n(Cc3ccccc3C#N)c2=O)cc1`, the inhibition % (higher = more inhibition) stood at 73.3%.

With `Cc1nc(NC(=O)c2ccccc2)sc1-c1csc(Nc2ccccc2)n1`, the inhibition % (higher = more inhibition) was found to be 92%.

The molecule `Cc1cc(NC(=O)c2cccc(C)c2C)n(-c2nc3ccccc3[nH]2)n1` returned an inhibition % (higher = more inhibition) of 27.5%.

`Cc1cc(NC(=O)c2ccccc2)n(-c2nc3ccccc3n2C)n1` came in with an inhibition % (higher = more inhibition) of 6.34%.

On to `Cc1ccc(Cl)cc1Nc1nc(-c2sc(NC(=O)c3ccco3)nc2C)cs1`, for which the inhibition % (higher = more inhibition) worked out at 78%.

With `Cc1cc(NC(=O)c2ccccc2C(F)(F)F)n(-c2nc3ccccc3[nH]2)n1`, the inhibition % (higher = more inhibition) amounted to 97.3%.

`O=C(Nc1nccs1)c1nn(-c2ccccc2)c(=O)c2ccccc12` showed an inhibition % (higher = more inhibition) of 38.3%.

Molecule `COc1ccc(-n2nc(C(=O)NCC(=O)Nc3ccc(OC)c(OC)c3)c3ccccc3c2=O)cc1` registered an inhibition % (higher = more inhibition) of 84.2%.
